# Data as given in PubChem BioAssay AID1259341 (Broad Institute, 2017).
# Activity calls are given as the source filed them.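 Rule for the calls: active = activity change under -35% in any replicate well, with more than 20 beads read in that well; inactive = the rest.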
# Molecular target: Caspase recruitment domain-containing protein 9 (Homo sapiens) + E3 ubiquitin-protein ligase TRIM62 (Homo sapiens) (UniProt Q9H257+Q9BVG3)
# Assay: disruptors of CARD9-TRIM62 binding, primary screen, cell lysate, HEK293FT lysates, Luminex bead ELISA (AID 1259341);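 note: PE anti-Flag signal of Flag-CARD9 captured by myc-TRIM62 beads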
# Conditions: PE fluorescence, stronger effect = lower value, concentration not given here
# Sequence of Caspase recruitment domain-containing protein 9 (Homo sapiens) + E3 ubiquitin-protein ligase TRIM62 (Homo sapiens) (Q9BVG3 whole entry, looked up, the tested form may be a part): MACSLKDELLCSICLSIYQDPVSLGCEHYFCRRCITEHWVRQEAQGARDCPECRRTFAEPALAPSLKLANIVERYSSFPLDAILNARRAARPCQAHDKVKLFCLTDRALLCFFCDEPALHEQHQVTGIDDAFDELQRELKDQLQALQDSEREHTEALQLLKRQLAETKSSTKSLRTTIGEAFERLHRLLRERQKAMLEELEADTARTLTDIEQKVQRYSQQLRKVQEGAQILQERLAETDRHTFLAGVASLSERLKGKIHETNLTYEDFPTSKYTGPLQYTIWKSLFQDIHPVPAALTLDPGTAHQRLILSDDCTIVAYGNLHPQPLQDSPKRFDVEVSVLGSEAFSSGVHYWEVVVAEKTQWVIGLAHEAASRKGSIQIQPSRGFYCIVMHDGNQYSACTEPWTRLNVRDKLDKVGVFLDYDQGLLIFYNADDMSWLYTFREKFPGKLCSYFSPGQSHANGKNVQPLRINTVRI
# Sequence of Caspase recruitment domain-containing protein 9 (Homo sapiens) + E3 ubiquitin-protein ligase TRIM62 (Homo sapiens) (Q9H257 whole entry, looked up, the tested form may be a part): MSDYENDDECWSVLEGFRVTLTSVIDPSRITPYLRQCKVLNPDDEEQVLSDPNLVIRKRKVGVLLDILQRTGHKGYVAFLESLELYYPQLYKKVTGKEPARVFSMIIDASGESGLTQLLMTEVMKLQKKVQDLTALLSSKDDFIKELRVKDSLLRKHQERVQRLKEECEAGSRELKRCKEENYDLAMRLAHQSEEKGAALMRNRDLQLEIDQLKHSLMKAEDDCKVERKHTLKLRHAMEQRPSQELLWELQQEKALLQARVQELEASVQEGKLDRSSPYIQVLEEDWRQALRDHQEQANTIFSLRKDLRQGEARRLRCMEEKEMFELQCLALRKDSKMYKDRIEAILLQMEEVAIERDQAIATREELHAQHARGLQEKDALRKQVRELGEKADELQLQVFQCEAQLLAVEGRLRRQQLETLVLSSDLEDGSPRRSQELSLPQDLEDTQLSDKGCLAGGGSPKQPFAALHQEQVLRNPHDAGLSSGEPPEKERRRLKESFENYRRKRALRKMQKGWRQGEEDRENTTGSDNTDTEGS
row,SMILES,"activity change, negative = inhibition"
1,O=C(Nc1ccon1)c1cc2cccnc2n(Cc2ccccc2)c1=O,4.61% (inactive)
2,Cc1ccc(S(=O)(=O)Cc2ccc(C(=O)N3CCC4(CC3)OCCO4)o2)cc1,1.47% (inactive)
3,O=C(NC1(C(F)(F)F)Oc2ccc(Cl)cc2O1)N1CCC2(CC1)OCCO2 (configuration not stated),-0.512% (inactive)
4,CCCCCn1c(NC(=O)c2ccco2)c(C(=O)OCC)c2nc3ccccc3nc21,-11.3% (inactive)
5,O=C(NCCc1ccccc1)c1cc2cccnc2n(Cc2ccccc2)c1=O,-0.118% (inactive)
6,Nc1c(C(=O)NCc2ccco2)c2nc3ccccc3nc2n1CCN1CCOCC1,-14.4% (inactive)
7,Nc1c2c(nc3ccccc13)CCN(Cc1ccccc1)C2,-1.61% (inactive)
